CYP2C19 activ: human CYP2C19 activators, primary screen, biochemical, luminescence; recombinant CYP2C19, luciferin-H EGE luminescence; stronger effect = higher value; 0 = fully inhibited enzyme, 1 = untreated enzyme; activation factor at 5 µM; AID 1025, 2008; 96,000 tested, under 10 active;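 active means activation factor of at least 2 at 5 µM in the primary screen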;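 further: 0 = wells with 2.5 mM tranylcypromine and 1 = vehicle-only wells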
CYP2C9 inhib: blockers of cytochrome P450 2C9 activity – biochemical, luminescence, ADME assay, primary screen; P11712; CYP2C9 Supersomes, luciferin-H conversion; inhibition, % at 5 µM; actives 20% (n = 96,000); AID 777, 2007;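 active means blocking of liver enzyme CYP2C9 beyond about 50% at 5 µM, limit read from the data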
Target sequence (P11712 whole entry, looked up): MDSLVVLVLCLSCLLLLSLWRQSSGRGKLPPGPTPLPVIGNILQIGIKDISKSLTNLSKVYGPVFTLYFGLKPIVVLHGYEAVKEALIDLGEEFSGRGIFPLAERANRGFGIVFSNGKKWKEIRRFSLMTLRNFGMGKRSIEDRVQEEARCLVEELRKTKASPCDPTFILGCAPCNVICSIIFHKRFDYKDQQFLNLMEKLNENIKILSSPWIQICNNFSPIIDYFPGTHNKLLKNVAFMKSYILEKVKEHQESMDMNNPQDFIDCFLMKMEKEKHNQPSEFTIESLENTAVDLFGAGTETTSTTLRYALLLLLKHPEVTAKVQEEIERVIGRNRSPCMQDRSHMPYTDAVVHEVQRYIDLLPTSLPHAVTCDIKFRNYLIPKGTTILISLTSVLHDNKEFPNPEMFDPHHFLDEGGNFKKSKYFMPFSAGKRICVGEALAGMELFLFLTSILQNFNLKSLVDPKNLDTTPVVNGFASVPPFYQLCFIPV
CYP2C9 act: human CYP2C9 activators, primary screen, biochemical, luminescence; recombinant CYP2C9, luciferin-H conversion; stronger effect = higher value; factor 1 = untreated enzyme, 0 = blocked; actives 1.4% (n = 96,000); Cytochrome P450 2C9 (Homo sapiens), P11712; activation factor at 5 µM;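 active means activation factor of 2 or more for CYP2C9 at a 5 µM dose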;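 further: 0 = sulfaphenazole-blocked wells and 1 = vehicle-only wells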
CYP2C19 inhib: blockers of cytochrome P450 2C19 activity – biochemical, luminescence, ADME assay, primary screen; P33261; CYP2C19 Supersomes, luciferin-H EGE luminescence, 30 min; inhibition, % at 5 µM; actives 21% (n = 96,000);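 active means CYP2C19 inhibition above a set limit at 5 µM in the primary screen, cut at about 50% in these data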;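 further: plate controls were negative control wells for no effect and 2.5 mM tranylcypromine positive control for full effect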
Measles CPE: compounds protecting cells from measles virus cytopathic effect, primary screen, measles RdRp inhibitor project, single point, MLSMR library, absorbance. Measles virus-infected cells, CPE protection. protection (pct of control), % at 4 µM. actives 1.5% (n = 140,000); in the data active means protection mostly above about 24%, no sharp cut-off; inactive means mostly below about 26%
An asterisk follows results filed as active; x = no result shown. An excerpt weighted towards active compounds, which were near 22% of everything screened.

SMILES | CYP2C19 activ | CYP2C9 inhib | CYP2C9 act | CYP2C19 inhib | Measles CPE
Cc1nc2ccccc2c(=O)n1/N=C/c1ccccc1 | 0.6 | 18 | 0.8 | 41 | 4
CC(c1ccco1)N(C(=O)CSc1ccc(Br)cc1)c1ccccn1 (configuration not stated) | 0 | 90* | 0.1 | 98* | 5
O=C(c1csc(Nc2ccccc2Cl)n1)N1CCCC1 | 0.8 | 8 | 0.9 | 19 | 9
Cn1c(OCc2cccnc2)nc2c1c(=O)n(Cc1ccc(Br)cc1)c(=O)n2C | 0.3 | 68* | 0.3 | 68* | 14
O=C(NCCN1CCOCC1)c1csc2c1CCCC2 | 1.1 | -12 | 1.1 | -9 | 5
COCCN(C(=O)Cc1cccs1)C(C(=O)NCc1ccc(OC)cc1)c1ccc(OC)cc1 (configuration not stated) | 0.6 | 65* | 0.3 | 38 | 40*
CCOC(=O)c1c(N2C(=O)Nc3ccccc3N2O)sc2c1CCCCC2 | x | x | x | x | 35
Cn1c(=O)cc(-c2ccccc2)c2ccccc21 | 0.1 | 96* | 0 | 87* | 3
Cc1ccc2nc3ccc(N4CCCCCCC4)nn3c(=O)c2c1 | 0.4 | 70* | 0.3 | 64* | 17
COc1ccc(C2=NC(C(F)(F)F)(C(F)(F)F)c3c(n(C)c(=O)n(C)c3=O)N2)cc1 | 1.1 | 20 | 0.8 | -14 | 3
CN(C)c1ccnc(Oc2ccc(Cl)cc2)c1C#N | 0.8 | 37 | 0.6 | 22 | 6
COc1cc(NC(=O)C2CCCCC2)c2ncccc2c1 | 0.6 | -111 | 2.1* | 38 | 4
Cc1ccc(-c2nn(-c3cc(Cl)ccc3[N+](=O)[O-])c(=O)c3ccccc23)cc1 | 0.5 | 31 | 0.7 | 51* | 0
COCCCn1[nH]c2c3c(ccc2c1=O)C(=O)c1ccccc1C3=O | 0.9 | 64* | 0.4 | 5 | 20
O=c1c(-c2ccc(O)cc2)coc2cc(OC3OC(CO)C(O)C(O)C3O)ccc12 (configuration not stated) | x | x | x | x | 9
CCOc1ccc(C2N(c3ccc(Cl)cc3)C(=O)C3CCCN32)cc1OC (configuration not stated) | 0.3 | 48 | 0.5 | 65* | 1
O=C1NC(c2ccccc2)=NC1(NS(=O)(=O)c1ccccc1)C(F)(F)F (configuration not stated) | 1 | 10 | 0.9 | 2 | 41*
O=S(=O)(Nc1nccs1)c1ccc(Cl)cc1 | 0.8 | 50* | 0.5 | 21 | 7
O=C(Cn1nc(C(F)(F)F)cc1C1CC1)Nc1ccccc1F | x | x | x | x | 11
CC(NC(=O)CN(c1cccc(C(F)(F)F)c1)S(=O)(=O)c1ccc(Cl)c([N+](=O)[O-])c1)c1ccccc1 (configuration not stated) | x | x | x | x | 13
O=C(CN(Cc1ccco1)C(=O)CCC(=O)Nc1nccs1)NCc1ccccc1 | x | x | x | x | 3
CC(=O)C1=C(O)C(=O)N(c2nccs2)C1c1ccc(Br)cc1 (configuration not stated) | 0.9 | 57* | 0.4 | 15 | 21
CCOC(=O)Cc1csc(NC(=O)c2c(-c3ccccc3)noc2C)n1 | 0.2 | 83* | 0.2 | 82* | 5
COc1cccc(NC(=O)C2CCCN(S(=O)(=O)c3cccc4nsnc34)C2)c1 (configuration not stated) | 0.5 | 67* | 0.3 | 50* | 6
CC(=O)Nc1nonc1-c1nc2ccccc2n1CCC#N | 1 | 10 | 0.9 | -4 | 2
SMILES | CYP2C19 activ | CYP2C9 inhib | CYP2C9 act | CYP2C19 inhib | Measles CPE
Cc1ccc2c(c1)N(CC(=O)OC(CC(C)C)C(=O)NC1CCCC1)C(=O)CO2 (configuration not stated) | 0.3 | 63* | 0.4 | 69* | 9
Nn1cnnc1N/N=C\c1ccc(-c2ccccc2[N+](=O)[O-])o1 | x | x | x | x | 13
NC(=O)c1c(C(F)(F)F)cc(-c2ccccc2)nc1NCCO | 0.9 | 15 | 0.8 | 9 | 30
CC(C)c1ccc(CNc2ccc(N3CCOCC3)cc2)cc1 | 0 | 0 | 1 | 95* | 13
c1ccc(-c2oc3ncnc(NCCCn4ccnc4)c3c2-c2ccccc2)cc1 | 0 | 99* | 0 | 98* | 12
CN(C)CCN(Cc1ccccc1)c1nccc(N(C)C)c1C#N | 0.9 | 23 | 0.8 | 12 | 5
